Test results published in PubChem BioAssay (Tox21).
Results filed as inconclusive are left out. The source made the active and inactive calls. Unless noted, the call rests on the fitted dose curve; in most records, active means well fitted inhibition curve with a large enough effect in the repeat runs; inconclusive means weak or mixed curves; inactive means no such curve, though single readings can be large or run the other way.

Tested on: not listed separately
Assay: qHTS assay to identify small molecule antagonists of the thyroid receptor (TR) signaling pathway (AID 743065); further: nearly all actives have a fitted effect of over 55% in size; further: potency means the concentration at half of the fitted maximal effect
Details: GH3.TRE-Luc, T3-stimulated luciferase inhibition, 23.5 h; series mostly up to 70.3 µM; activity, negative = inhibition: at the top concentration
Method in brief: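 Antagonism measured as loss of luciferase signal in GH3 cells stably carrying a TRE-luciferase reporter, co-treated with compound and T3 (1 nM final) for 23.5 h at 37 C. Viability was read in the same well by CellTiter-Fluor.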
On the % scale 0 is the no-effect control and ±100 the full control effect.

| Structure (SMILES) | activity, negative = inhibition | Potency |
| --- | --- | --- |
| CNC[C@@H]1CC[C@@H](N)[C@@H](O[C@H]2[C@H](O)[C@@H](O[C@H]3OC[C@](C)(O)[C@H](NC)[C@H]3O)[C@H](N)C[C@@H]2N)O1 | 10.7% (inactive) | – |
| CCc1ccc(S(=O)(=O)O)cc1 | 17.1% (inactive) | – |
| Cc1cc(-c2ccc(N=Nc3c(S(=O)(=O)O)cc4cc(S(=O)(=O)O)cc(N)c4c3O)c(C)c2)ccc1N=Nc1c(S(=O)(=O)O)cc2cc(S(=O)(=O)O)cc(N)c2c1O | – | 11.9 µM (active) |
| C#CCC(Cc1cnc2nc(N)nc(N)c2n1)c1ccc(C(=O)N[C@@H](CCC(=O)O)C(=O)O)cc1 (stereo partly specified) | – | 0.75 µM (active) |
| CO[C@H]1[C@@H](O)[C@H](N)[C@@H](O[C@H]2O[C@H]([C@H](C)N)CC[C@H]2N)[C@H](O)[C@@H]1N(C)C(=O)CN | 3.9% (inactive) | – |
| CCCCC(O)c1ccccc1 (stereo unspecified) | 17.5% (inactive) | – |
| CN[C@H]1CCc2cc(OC)c(OC)c(OC)c2-c2ccc(OC)c(=O)cc21 | – | 0.0841 µM (active) |
| COc1cc(/C=C/C(=O)N2CCN(CC(=O)N3CCCC3)CC2)cc(OC)c1OC | 1.64% (inactive) | – |
| O=C(OCc1ccccc1)c1cccnc1 | -12.8% (inactive) | – |
| O=c1[nH]cnc2[nH]cc(CN3CCCCC3)c12 | 0.0024% (inactive) | – |
| CC(=O)N[C@@H]1C(O[C@H]2O[C@H](C(=O)O)C(O)[C@H](O)[C@H]2O)[C@H](O)[C@@H](CO)O[C@H]1O[C@@H]1C(C(=O)O)O[C@@H](O[C@H]2[C@H](O)[C@@H](CO)OC(O)[C@@H]2NC(C)=O)[C@H](O)[C@H]1O (stereo partly specified) | 11.7% (inactive) | – |
| O=C[C@H](O)[C@@H](O)[C@H](O[C@H]1O[C@H](CO)[C@@H](O[C@H]2O[C@H](CO)[C@@H](O)[C@H](O)[C@H]2O)[C@H](O)[C@H]1O)[C@H](O)CO | 1.84% (inactive) | – |
| OCC(O)COc1ccc(Cl)cc1 (stereo unspecified) | 0.371% (inactive) | – |
| C=CCN1CCCC1CNC(=O)c1cc(S(N)(=O)=O)cc(OC)c1OC (stereo unspecified) | 4.93% (inactive) | – |
| Nc1ccn(C[C@@H](CO)OCP(=O)(O)O)c(=O)n1 | 0.0294% (inactive) | – |
| CC(=O)[C@@]1(O)CC[C@H]2[C@@H]3C=C(Cl)C4=CC(=O)[C@@H]5C[C@@H]5[C@]4(C)[C@H]3CC[C@@]21C | -14.8% (inactive) | – |
| COC(=O)[C@@H](N)CS | 7.88% (inactive) | – |
| CCCCCCCCCCCCCCCCCC(=O)OCCO | 4.65% (inactive) | – |
| C=C1c2c(Cl)ccc(O)c2C(O)=C2C(=O)[C@]3(O)C(O)=C(C(N)=O)C(=O)[C@@H](N(C)C)[C@@H]3[C@@H](O)[C@H]12 | 0.0124% [at 32.5 µM] (inactive) | – |

| Structure (SMILES) | activity, negative = inhibition | Potency |
| --- | --- | --- |
| NC(=S)N=Nc1ccc(NN=C(N)N)cc1 | – | 26.6 µM (active) |
| O=c1oc2cc(O)ccc2s1 | -5.55% (inactive) | – |
| Nc1nc2[nH]cc(CCc3ccc(C(=O)N[C@@H](CCC(=O)O)C(=O)O)cc3)c2c(=O)[nH]1 | -12.3% (inactive) | – |
| CCN(CC)CCOC(=O)c1cccnc1 | 8.46% (inactive) | – |
| C[N+](C)(CCCCCC[N+](C)(C)C1c2ccccc2-c2ccccc21)C1c2ccccc2-c2ccccc21 | -1.15% (inactive) | – |
| O=C1NCCN1c1ncc([N+](=O)[O-])s1 | 0.973% [at 32.5 µM] (inactive) | – |
| CCOc1ccc(N=C(C)Nc2ccc(OCC)cc2)cc1 | -4.05% (inactive) | – |
| CCCCCCCCCCCCCCCC(=O)OC[C@@H](COP(=O)([O-])OCC[N+](C)(C)C)OC(=O)CCCCCCCCCCCCCCC | -0.739% (inactive) | – |
| C=CCCCCCCCCC(=O)OC | 11.9% (inactive) | – |
| Cc1c(O)cc2c(c1C)O[C@](C)(CCC[C@H](C)CCC[C@H](C)CCCC(C)C)CC2 | -0.0832% (inactive) | – |
| CCOC(=O)Nc1ccc2c(c1)N(C(=O)CN(C)C)c1ccccc1CC2 | – | 48.6 µM (active) |
| c1ccc2c(CCC3CCNCC3)c[nH]c2c1 | – | 21.1 µM (active) |
| CC(=O)N(CC(C)C(=O)O)c1c(I)cc(I)c(N)c1I (stereo unspecified) | 4.78% [at 32.5 µM] (inactive) | – |
| COc1cc(S(C)=O)ccc1-c1nc2ncccc2[nH]1 (stereo unspecified) | 0.556% (inactive) | – |
| CC(=O)N[C@@H](CC(=O)N[C@@H](CCC(=O)O)C(=O)O)C(=O)O | 18.8% (inactive) | – |
| CO/N=C(\C(=O)N[C@@H]1C(=O)N2C(C(=O)O)=C(CSC(=O)c3ccco3)CS[C@H]12)c1csc(N)n1 | 8.01% (inactive) | – |
| Cc1onc(-c2ccccc2)c1C(=O)N[C@@H]1C(=O)N2[C@@H]1SC(C)(C)[C@@H]2C(=O)O | 8.06% (inactive) | – |
| CCCc1ccc(C(=O)O)cc1 | -6.24% (inactive) | – |
| N[C@H](CC(=O)O)C(=O)O | 26% (inactive) | – |

Tested on: thyroid hormone receptor (rat, GH3 cells)
Assay: qHTS assay to identify small molecule agonists of the thyroid receptor (TR) signaling pathway (AID 743066; calls by dose curve)
Details: GH3.TRE-Luc cells, TR agonist luciferase, 24 h; series mostly up to 83.9 µM; activation: at the top concentration

| Structure (SMILES) | activation |
| --- | --- |
| CNC[C@@H]1CC[C@@H](N)[C@@H](O[C@H]2[C@H](O)[C@@H](O[C@H]3OC[C@](C)(O)[C@H](NC)[C@H]3O)[C@H](N)C[C@@H]2N)O1 | 0.611% (inactive) |
| CCc1ccc(S(=O)(=O)O)cc1 | -0.261% (inactive) |
| Cc1cc(-c2ccc(N=Nc3c(S(=O)(=O)O)cc4cc(S(=O)(=O)O)cc(N)c4c3O)c(C)c2)ccc1N=Nc1c(S(=O)(=O)O)cc2cc(S(=O)(=O)O)cc(N)c2c1O | -6.27% (inactive) |
| C#CCC(Cc1cnc2nc(N)nc(N)c2n1)c1ccc(C(=O)N[C@@H](CCC(=O)O)C(=O)O)cc1 (stereo partly specified) | -5.85% (inactive) |
| CO[C@H]1[C@@H](O)[C@H](N)[C@@H](O[C@H]2O[C@H]([C@H](C)N)CC[C@H]2N)[C@H](O)[C@@H]1N(C)C(=O)CN | 0.34% (inactive) |
| CCCCC(O)c1ccccc1 (stereo unspecified) | 0.0809% (inactive) |
| CN[C@H]1CCc2cc(OC)c(OC)c(OC)c2-c2ccc(OC)c(=O)cc21 | -3.17% (inactive) |
| COc1cc(/C=C/C(=O)N2CCN(CC(=O)N3CCCC3)CC2)cc(OC)c1OC | -0.517% (inactive) |
| O=C(OCc1ccccc1)c1cccnc1 | -0.533% (inactive) |
| O=c1[nH]cnc2[nH]cc(CN3CCCCC3)c12 | 1.02% (inactive) |
| CC(=O)N[C@@H]1C(O[C@H]2O[C@H](C(=O)O)C(O)[C@H](O)[C@H]2O)[C@H](O)[C@@H](CO)O[C@H]1O[C@@H]1C(C(=O)O)O[C@@H](O[C@H]2[C@H](O)[C@@H](CO)OC(O)[C@@H]2NC(C)=O)[C@H](O)[C@H]1O (stereo partly specified) | 1.66% (inactive) |
| O=C[C@H](O)[C@@H](O)[C@H](O[C@H]1O[C@H](CO)[C@@H](O[C@H]2O[C@H](CO)[C@@H](O)[C@H](O)[C@H]2O)[C@H](O)[C@H]1O)[C@H](O)CO | 0.18% (inactive) |
| OCC(O)COc1ccc(Cl)cc1 (stereo unspecified) | 0.866% (inactive) |
| C=CCN1CCCC1CNC(=O)c1cc(S(N)(=O)=O)cc(OC)c1OC (stereo unspecified) | -0.652% (inactive) |
| Nc1ccn(C[C@@H](CO)OCP(=O)(O)O)c(=O)n1 | 0.104% (inactive) |
| CC(=O)[C@@]1(O)CC[C@H]2[C@@H]3C=C(Cl)C4=CC(=O)[C@@H]5C[C@@H]5[C@]4(C)[C@H]3CC[C@@]21C | -2.08% (inactive) |
| COC(=O)[C@@H](N)CS | -0.0915% (inactive) |
| CCCCCCCCCCCCCCCCCC(=O)OCCO | -1.75% (inactive) |
| C=C1c2c(Cl)ccc(O)c2C(O)=C2C(=O)[C@]3(O)C(O)=C(C(N)=O)C(=O)[C@@H](N(C)C)[C@@H]3[C@@H](O)[C@H]12 | -0.0952% [at 39.4 µM] (inactive) |

| Structure (SMILES) | activation |
| --- | --- |
| NC(=S)N=Nc1ccc(NN=C(N)N)cc1 | -4.28% (inactive) |
| O=c1oc2cc(O)ccc2s1 | 0.733% (inactive) |
| Nc1nc2[nH]cc(CCc3ccc(C(=O)N[C@@H](CCC(=O)O)C(=O)O)cc3)c2c(=O)[nH]1 | 0.221% (inactive) |
| CCN(CC)CCOC(=O)c1cccnc1 | 0.486% (inactive) |
| C[N+](C)(CCCCCC[N+](C)(C)C1c2ccccc2-c2ccccc21)C1c2ccccc2-c2ccccc21 | 0.0673% (inactive) |
| O=C1NCCN1c1ncc([N+](=O)[O-])s1 | -0.725% [at 39.4 µM] (inactive) |
| CCOc1ccc(N=C(C)Nc2ccc(OCC)cc2)cc1 | -5.09% (inactive) |
| CCCCCCCCCCCCCCCC(=O)OC[C@@H](COP(=O)([O-])OCC[N+](C)(C)C)OC(=O)CCCCCCCCCCCCCCC | 0.577% (inactive) |
| C=CCCCCCCCCC(=O)OC | 0.309% (inactive) |
| Cc1c(O)cc2c(c1C)O[C@](C)(CCC[C@H](C)CCC[C@H](C)CCCC(C)C)CC2 | -0.198% (inactive) |
| CCOC(=O)Nc1ccc2c(c1)N(C(=O)CN(C)C)c1ccccc1CC2 | -7.34% (inactive) |
| c1ccc2c(CCC3CCNCC3)c[nH]c2c1 | -6.67% (inactive) |
| CC(=O)N(CC(C)C(=O)O)c1c(I)cc(I)c(N)c1I (stereo unspecified) | 0.272% [at 39.4 µM] (inactive) |
| COc1cc(S(C)=O)ccc1-c1nc2ncccc2[nH]1 (stereo unspecified) | 0.343% (inactive) |
| CC(=O)N[C@@H](CC(=O)N[C@@H](CCC(=O)O)C(=O)O)C(=O)O | 3.1% (inactive) |
| CO/N=C(\C(=O)N[C@@H]1C(=O)N2C(C(=O)O)=C(CSC(=O)c3ccco3)CS[C@H]12)c1csc(N)n1 | 0.531% (inactive) |
| Cc1onc(-c2ccccc2)c1C(=O)N[C@@H]1C(=O)N2[C@@H]1SC(C)(C)[C@@H]2C(=O)O | 0.674% (inactive) |
| CCCc1ccc(C(=O)O)cc1 | -0.432% (inactive) |
| N[C@H](CC(=O)O)C(=O)O | 1.83% (inactive) |
